Results taken from PubChem BioAssay (Tox21).
Where “and” joins values, the source holds several entries; their conditions need not be identical. Equal values may be shown once. A number with no mark means an inactive call. Inconclusive results are not listed. Entries that show only a call come without a potency. Calls of active or inactive are those of the source. Unless noted, the call rests on the fitted dose curve; in most records, active means well fitted curve in the direction sought with a large enough effect in the repeat runs; inconclusive means weak or mixed curves; inactive means no such curve, though single readings can be large; an effect the other way counts as inactive or inconclusive.

Legend:
[1] = Caspase-3/7 induction in HepG2 cells by small molecules, qHTS assay (AID 1346978); further: nearly all actives have a fitted effect of over 15% in size
How it was run: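 Wild-type HepG2 cells (2,000/well) were settled 5 h at 37 C, 5% CO2, then exposed to compounds in DMSO for 17 h. Caspase-3/7 activity was read by luminescence 30 min after adding Caspase-Glo 3/7 reagent at room temperature.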

[2] = Caspase-3/7 induction in CHO-K1 cells by small molecules, qHTS cell viability counter screen (AID 1346979); further: nearly all actives have a fitted effect of over 35% in size; further: potency means the concentration at half of the fitted maximal effect
How it was run: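 Wild-type CHO-K1 cells (1,500/well) treated with compound after 5 h plating; after 16 h at 37C, viability read as CellTiter-Fluor fluorescence following 1 h reagent incubation, in the same wells as the caspase read.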

[3] = Caspase-3/7 induction in CHO-K1 cells by small molecules, qHTS assay (AID 1346980); further: nearly all actives have a fitted effect of over 15% in size
How it was run: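 Wild-type cells were seeded at 1,500 per well and settled 5 hr at 37 C, 5% CO2, then exposed to DMSO-dissolved compounds for 17 hr. Caspase-Glo 3/7 reagent was added, and luminescence was read after 30min at room temperature.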

[4] = Caspase-3/7 induction in HepG2 cells by small molecules, qHTS cell viability counter screen (AID 1346981); further: nearly all actives have a fitted effect of over 30% in size; further: potency means the concentration at half of the fitted maximal effect
How it was run: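 In this quantitative HTS counter screen, compounds delivered in DMSO were left on unmodified HepG2 cells for 16 hr at 37 C. Viability was then determined fluorometrically with CellTiter-Fluor, in parallel with caspase-3/7 induction in the same wells.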

[5] = target: Nuclear receptor subfamily 1 group I member 2 (Homo sapiens) (UniProt O75469); assay: Human pregnane X receptor (PXR) small molecule agonists, qHTS assay (AID 1346982); further: nearly all actives have a fitted effect of over 35% in size; further: potency means the concentration at half of the fitted maximal effect
How it was run: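 Reporter HepG2 cells expressing PXR-Luc are cultured in charcoal-stripped FBS (5%), treated with compounds for 24 hr at 37 C, and assayed by ONE-Glo luminescence after 30 min at room temperature.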

[6] = target: Acetylcholinesterase (Homo sapiens) (UniProt P22303); assay: Acetylcholinesterase (AChE) small molecule antagonists: enzyme-based qHTS assay (AID 1347397; calls by dose curve; further: nearly all actives have a fitted effect of over 55% in size; further: potency means the concentration at half of the fitted maximal effect); details: Potency: AChE enzyme activity inhibition; outcome: AChE enzyme activity inhibition
How it was run: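 Tox21 library chemicals are tested in qHTS format against recombinant human AChE. The enzyme, dispensed at 50 mU/mL, sits with compound for 30 min at room temperature. A DTNB–acetylthiocholine cocktail follows, and colour is read after 10 min.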

[7] = target: Acetylcholinesterase (Homo sapiens) (UniProt P22303); assay: Acetylcholinesterase (AChE) small molecule antagonists: fluorescence cell-based qHTS assay (AID 1347398; calls by dose curve; further: nearly all actives have a fitted effect of over 50% in size; further: potency means the concentration at half of the fitted maximal effect); details: Potency: AChE activity; outcome: AChE activity
How it was run: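 Cellular AChE inhibition: SH-SY5Y cells treated with test chemical for 30 min at 37 C, then acetylthiocholine hydrolysis followed over 40 min at room temperature via thiocholine-reactive Thiolite Green fluorescence (490/520 nm).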

[8] = target: Acetylcholinesterase (Homo sapiens) (UniProt P22303); assay: Acetylcholinesterase (AChE) small molecule antagonists: colormetric cell-based qHTS assay (AID 1347395; calls by dose curve; further: nearly all actives have a fitted effect of over 30% in size; further: potency means the concentration at half of the fitted maximal effect)
How it was run: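 SH-SY5Y cells attached overnight, exposed to compound 30 min at 37 C, then given DTNB/acetylthiocholine; after 90 min at 37 C, colorimetric thiocholine read gives cellular AChE activity.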

Sequence of Acetylcholinesterase (Homo sapiens) (P22303 whole entry, looked up): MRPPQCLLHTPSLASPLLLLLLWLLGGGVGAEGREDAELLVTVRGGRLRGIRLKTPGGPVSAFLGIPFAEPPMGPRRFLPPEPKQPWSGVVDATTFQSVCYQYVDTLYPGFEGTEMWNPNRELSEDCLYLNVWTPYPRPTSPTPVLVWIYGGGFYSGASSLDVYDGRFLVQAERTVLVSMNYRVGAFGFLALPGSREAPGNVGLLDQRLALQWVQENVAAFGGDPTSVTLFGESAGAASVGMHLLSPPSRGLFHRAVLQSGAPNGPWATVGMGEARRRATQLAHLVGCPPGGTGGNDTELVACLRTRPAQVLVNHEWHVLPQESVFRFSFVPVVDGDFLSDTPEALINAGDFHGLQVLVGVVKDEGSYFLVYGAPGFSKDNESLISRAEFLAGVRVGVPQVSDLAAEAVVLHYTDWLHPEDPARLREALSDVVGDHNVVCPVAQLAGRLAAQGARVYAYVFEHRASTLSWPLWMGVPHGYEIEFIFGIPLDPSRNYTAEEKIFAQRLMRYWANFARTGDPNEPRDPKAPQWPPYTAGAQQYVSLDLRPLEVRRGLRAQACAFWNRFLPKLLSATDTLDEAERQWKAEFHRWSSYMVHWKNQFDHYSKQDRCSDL
Sequence of Nuclear receptor subfamily 1 group I member 2 (Homo sapiens) (O75469 whole entry, looked up): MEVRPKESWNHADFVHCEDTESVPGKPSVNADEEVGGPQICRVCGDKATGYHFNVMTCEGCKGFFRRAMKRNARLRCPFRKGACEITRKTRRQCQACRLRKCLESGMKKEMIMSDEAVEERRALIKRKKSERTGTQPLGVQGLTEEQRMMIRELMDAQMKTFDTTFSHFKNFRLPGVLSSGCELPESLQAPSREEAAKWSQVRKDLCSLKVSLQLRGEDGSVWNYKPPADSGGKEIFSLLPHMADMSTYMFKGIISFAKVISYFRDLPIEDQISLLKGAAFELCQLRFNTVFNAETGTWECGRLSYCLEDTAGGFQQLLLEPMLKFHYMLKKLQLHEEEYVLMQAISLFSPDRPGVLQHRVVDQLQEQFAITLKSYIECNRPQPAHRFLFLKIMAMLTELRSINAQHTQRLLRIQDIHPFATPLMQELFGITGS

| Compound | Potency [1] | Potency [2] | Potency [3] | Potency [4] | Potency [5] | Potency [6] | Potency [7] | Potency [8] |
| --- | --- | --- | --- | --- | --- | --- | --- | --- |
| CC(C)OC(=O)Cc1ccccc1 | inactive | inactive | inactive | inactive | inactive | inactive | inactive |  |
| CCCSP(=S)(OCC)Oc1ccc(SC)cc1 (centres undefined) | inactive | inactive | inactive | inactive | 17.2 µM (active) | inactive | inactive | inactive |
| Nc1ccccc1C(=O)OCC(O)CO (centres undefined) | inactive | inactive | inactive | inactive | inactive | inactive | inactive |  |
| CC1(C)CC(=O)CC(C)(C)N1[O] | inactive | inactive | inactive | inactive | inactive | inactive | inactive | inactive |
| C=CC(=O)OCC | inactive | inactive | inactive | inactive | inactive | inactive | inactive |  |
| C[C@]12CC[C@H]3[C@@H](CCC4=CC(=O)CC[C@@H]43)[C@@H]1CC[C@@H]2OC(=O)CCc1ccccc1 | inactive | inactive | inactive | inactive | inactive | inactive |  |  |
| O=C(O)COc1cc(Cl)c(Cl)cc1Cl | inactive | inactive | inactive | inactive | inactive | inactive | inactive | inactive |
| CC(=O)OC(c1ccccc1)C(Cl)(Cl)Cl (centres undefined) | inactive | inactive | inactive | inactive | inactive | inactive | inactive | inactive |
| CC(C)c1ccc(NC(=O)N(C)C)cc1 | inactive | inactive | inactive | inactive | 30.6 µM (active) | inactive | inactive | inactive |
| NC(=O)CF | inactive | inactive | inactive | inactive | inactive | inactive | inactive | inactive |
| CCC(C)Cl (centres undefined) | inactive | inactive | inactive | inactive | inactive | inactive | inactive | inactive |
| C=CC(=O)NC(C)(C)CC(C)=O | inactive | inactive | inactive | inactive | inactive | inactive | inactive | inactive |
| CCOC(C(=O)OCCN(C)C)(c1ccccc1)c1ccccc1 | inactive | inactive | inactive | inactive | 13.3 µM (active) | inactive | inactive |  |
| CN(C)c1ccc(N=O)cc1 | inactive | 7.72 µM (active) and 8.63 µM (active) | inactive | 54.6 µM (active) and 61.1 µM (active) | 21.8 µM (active) and 9.69 µM (active) | inactive | inactive |  |
| CN1CC[C@]23c4c5ccc(O)c4O[C@H]2[C@@H](O)CC[C@H]3[C@H]1C5 | inactive | inactive | inactive | inactive | inactive | inactive | inactive |  |
| OC[P+](CO)(CO)CO | inactive | inactive | inactive | inactive | 61.8 µM (active) | inactive | inactive | inactive |
| CCCCCBr | inactive | inactive | inactive | inactive | inactive | inactive | inactive | inactive |
| CCCCC#N | inactive | inactive | inactive | inactive | inactive | inactive | inactive |  |
| CCCCNC(=O)OCC#CI | inactive | 30.5 µM (active) and 27.3 µM (active) | inactive | 48.3 µM (active) and 61.1 µM (active) | inactive | inactive | inactive |  |
| C[C@H]1[C@@H]2Cc3ccc(O)cc3[C@@]1(C)CCN2C | inactive | inactive | inactive | inactive | inactive | 33.9 µM (active) | 2.14 µM (active) | 15.2 µM (active) |
| SCc1ccccc1 | inactive | inactive | inactive | inactive | inactive | inactive | inactive | inactive |
| CCCC(C)(COC(N)=O)COC(=O)NC(C)C (centres undefined) | inactive | inactive | inactive | inactive | inactive | inactive | inactive | inactive |
| NNCCO | inactive | inactive | inactive | inactive | inactive | inactive | inactive | inactive |
| CCOP(=S)(OCC)Oc1ccc(S(C)=O)cc1 (centres undefined) | inactive | inactive | inactive | inactive | 38.6 µM (active) | inactive |  |  |
| O=C(Cc1ccccc1)c1ccccc1 | inactive | inactive | inactive | inactive | 61.1 µM (active) | inactive | inactive | inactive |
| O=S(=O)(Cl)Cl | inactive | inactive | inactive | inactive | inactive | inactive | inactive | inactive |
| O=S(=O)(c1ccccc1)c1ccccc1 | inactive | inactive | inactive | inactive | inactive | inactive | inactive | inactive |
